Compound activity: PubChem, Sanford-Burnham Center for Chemical Genomics
CYP2C19 activ: activators of human cytochrome P450 2C19. recombinant CYP2C19, luciferin-H EGE luminescence; stronger effect = higher value; 0 = fully inhibited enzyme, 1 = untreated enzyme. P33261. activation factor at 5 µM. 96,000 tested, under 10 active;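 active = activation factor of at least 2 at 5 µM in the primary screen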;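 also: 0 = wells with 2.5 mM tranylcypromine and 1 = vehicle-only wells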
Target sequence (P33261 whole entry, looked up): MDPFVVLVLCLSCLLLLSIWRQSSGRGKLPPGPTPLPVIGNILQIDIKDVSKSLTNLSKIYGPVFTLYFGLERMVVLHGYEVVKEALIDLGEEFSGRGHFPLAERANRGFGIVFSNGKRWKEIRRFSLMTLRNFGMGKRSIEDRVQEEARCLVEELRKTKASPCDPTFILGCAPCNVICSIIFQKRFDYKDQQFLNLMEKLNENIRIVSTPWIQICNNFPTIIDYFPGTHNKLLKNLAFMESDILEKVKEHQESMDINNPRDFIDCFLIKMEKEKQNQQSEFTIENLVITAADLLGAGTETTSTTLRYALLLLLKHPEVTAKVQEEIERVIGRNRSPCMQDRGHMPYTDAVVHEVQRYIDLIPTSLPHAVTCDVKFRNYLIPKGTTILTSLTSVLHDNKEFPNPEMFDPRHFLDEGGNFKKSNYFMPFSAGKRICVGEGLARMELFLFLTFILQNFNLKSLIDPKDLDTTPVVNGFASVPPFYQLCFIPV
CYP2C9 activ: activators of human CYP2C9; P11712; recombinant CYP2C9, luciferin-H conversion, luminescence; stronger effect = higher value; factor 1 = untreated enzyme, 0 = blocked; activation factor at 5 µM; 1.4% of 96,000 active;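 active = activation factor of 2 or more for CYP2C9 at a 5 µM dose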;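 also: 0 = sulfaphenazole-blocked wells and 1 = vehicle-only wells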
CYP2C9 inh: human CYP2C9 inhibition; CYP2C9 Supersomes, luciferin-H conversion, luminescence; inhibition, % at 5 µM; 20% of 96,000 active;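 active = blocking of liver enzyme CYP2C9 beyond about 50% at 5 µM, limit read from the data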
CYP2C19 inh: inhibitors of human CYP2C19; P33261; CYP2C19 Supersomes, luciferin-H EGE luminescence, 30 min; inhibition, % at 5 µM; 21% of 96,000 active;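 active = CYP2C19 inhibition above a set limit at 5 µM in the primary screen, cut at about 50% in these data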;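 also: plate controls were negative control wells for no effect and 2.5 mM tranylcypromine positive control for full effect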
Active calls of the source: *. Sampled rows, rich in hits. Any-hit rate of the full collection: about 31%.

SMILES	CYP2C19 activ	CYP2C9 activ	CYP2C9 inh	CYP2C19 inh
COc1ccc(-c2ccc(S(=O)(=O)N3CCOCC3)cc2)cc1	0.6	1.1	-5	42
COc1ccc(CCNC(=O)C2CCC(CNc3c(N4CCCC4)c(=O)c3=O)CC2)cc1OC (stereo not given)	1	1	-4	-4
Cc1cc2ncc(-c3ccc(Cl)cc3)c(N)n2n1	0.7	0.2	77*	35
COc1ccc(C2=Nn3c(nnc3-c3ccccn3)SC2)cc1OC	0.4	0.6	36	62*
Nn1cnnc1N/N=C/c1cc(Br)cc(Br)c1O	1	0.6	44	4
CCOC(=O)c1c(C)n(C)c2c(C)cc(O)c(OC(=O)CC)c12	1	1	5	4
Cc1cccc(C)c1-n1nnnc1SCSc1nnnn1-c1c(C)cccc1C	0.7	0.2	77*	33
CC(=O)N1CCCc2cc(S(=O)(=O)N3CCN(c4ccccn4)CC3)ccc21	0.8	0.8	19	16
COc1ccc(C(C)=O)cc1CSc1nnc(-c2ccccc2O)n1-c1ccccc1	0.5	0.5	53*	45
COc1ccc(NC(=O)CSc2nnc(-c3cccs3)n2C)cc1OC	1.1	1.1	-5	-9
CC(=O)c1cn(CC(=O)NCC2CCCO2)c2ccccc12 (stereo not given)	0.8	1	-2	17
O=C(CCCOc1ccc(Cl)cc1)N1CCCCCC1	0	0.4	59*	95*
Cc1ccc(NC(=O)CCSc2nnc3ccccn23)cc1	0.5	0.9	12	55*
O=C(CN1CCC(Cc2ccccc2)CC1)NC(=O)NCc1ccco1	0.4	1	0	58*
COc1ccc(OC)c(NC(=O)COC(=O)c2c3c(nc4ccccc24)CCCC3)c1	0.8	0.5	52*	20
Cc1ccc(NC(=S)/C(=C(\[O-])c2ccc(C)c([N+](=O)[O-])c2)[n+]2ccccc2)cc1C	0.6	0.3	69*	38
O=C(CN1CCc2ccccc21)NC(=O)NCc1ccco1	0.8	0.9	11	24
Cc1ccc(S(=O)(=O)NC(CC(C)C)C(=O)Nc2nccs2)cc1 (stereo not given)	0.6	0.2	81*	43
CC(C)CNC(=O)c1ccc(COc2ccc(Cl)cc2Cl)o1	0.6	0.2	76*	40
O=S(=O)(NCCO)c1cccc2cccnc12	0.8	0.6	36	20
CC1(c2ccccn2)Nc2ccccc2-c2nc3ccccc3n21 (stereo not given)	0.3	0.5	52*	69*
CC(=O)Nc1cccc(OCC(=O)NS(=O)(=O)c2ccc(Cl)cc2)c1	1	0.5	46	-5
CC(=O)c1ccc(NC(=O)CSc2nc3nc(C)cc(C)n3n2)cc1	0.9	0.8	19	11
O=C(Nc1ccc(N2CCOCC2)c(F)c1)c1ccncc1	0.5	0.4	65*	52*
CN(C)c1nc2c(c(=O)[nH]c(=O)n2C)n1Cc1ccc(F)cc1	1	1	-1	-4
SMILES	CYP2C19 activ	CYP2C9 activ	CYP2C9 inh	CYP2C19 inh
C=CCSc1nc2ccccc2n1C(=O)/C=C/c1ccc(OC)c(OC)c1	0.7	0.7	34	28
Cc1onc(-c2ccccc2Cl)c1C(=O)Nc1nnc(-c2ccc(Cl)cc2Cl)s1	1	0.3	66*	4
O=C(CCCN1C(=O)c2ccccc2C1=O)Nc1ccc(Br)cn1	1	0.9	10	-4
COc1ccc(NC(=O)CCSc2cc(C)c3ccccc3n2)cc1	0.5	1.4	-43	46
N=c1oc2c3c4c(cc2cc1C(=O)Nc1ccccc1)CCCN4CCC3	0.9	0.9	7	11
CC(C)(C)NC(=O)c1ccc(COCC(F)(F)F)o1	1	1.2	-20	-4
O=C1N(Cc2ccccc2F)c2ccccc2C12OCCCO2	0.4	1.4	-39	57*
COc1ccc(C2CC(c3cccs3)=NN2c2nc(-c3ccccc3)cs2)cc1OC (stereo not given)	0.1	0.3	74*	86*
Cc1ccc(-n2nc(C)c3cc(C(=O)O)sc32)cc1	1.1	1	4	-11
COC(=O)c1ccccc1NS(=O)(=O)c1cn(C)c(=O)n(C)c1=O	0.9	0.9	8	9
CS(=O)(=O)N(Cc1ccc(Cl)cc1)c1ccc(C(=O)N2CCN(c3ccccc3)CC2)cc1	0.1	0	98*	91*
Cc1ccc(C)c(NC(=O)c2ncn[nH]2)c1	1	0.9	5	0
CS(=O)(=O)N(CC(=O)NCCSCc1cccc(Cl)c1)c1ccc2c(c1)OCO2	0.1	0.2	82*	88*
N#Cc1c(-c2ccc(Cl)cc2Cl)nc2n(c1=O)CCS2	0.1	0.4	62*	93*
CCc1ccc(C(=O)Nc2ccc(S(=O)(=O)Nc3nc(C)cc(C)n3)cc2)o1	0.9	0.6	41	8
COc1cc(C2C(C#N)=C(N)Oc3cc(N(C)C)ccc32)cc2c1OCO2 (stereo not given)	0.5	0.5	55*	51*
COC1(OC)N=C(NC(=O)Nc2ccccc2)C2(C#N)C(c3ccccc3)C12C#N (stereo not given)	1	0.9	5	-4
CN(C)CCCNC(=O)Cc1ccc(Br)cc1	1.1	1.1	-12	-11
CCc1nnc(NC(=O)CC(=O)Nc2ccccc2C(=O)O)s1	0.9	1	-1	6
COc1ccc2cc(C(=O)NC3CCCCC3)c(=O)oc2c1	0	0.3	70*	96*
Cc1cccc(C)c1OC1(c2ccccc2)OC(=O)c2ccccc21 (stereo not given)	0.2	0.3	69*	82*
Cc1ccc(NCc2nnc(SCC(=O)NCc3ccco3)n2CC2CCCO2)c(C)c1 (stereo not given)	0.9	1.1	-8	5
CCCNC(=O)C1CN(S(=O)(=O)c2ccccc2)CCN1S(=O)(=O)c1ccccc1 (stereo not given)	0.9	1	1	8
O=C(NCc1ccccc1)C12CC3CC(CC(C3)C1)C2	0.7	1	-3	31
O=C(NC1CSC/C1=N\O)c1ccccc1 (stereo not given)	0.9	0.9	6	13
SMILES	CYP2C19 activ	CYP2C9 activ	CYP2C9 inh	CYP2C19 inh
COC(=O)c1c(NC(=O)C2CC=CCC2C(=O)O)sc(C)c1C (stereo not given)	0.8	0.3	71*	21
CCn1c(=O)cc(OCC(=O)NC2CCCCC2)c2ccccc21	0.5	1.5	-48	49
COc1ccc(F)cc1S(=O)(=O)NC(Cc1ccccc1)C(N)=O (stereo not given)	0.7	1.1	-6	26
C=CCn1c(-c2csc(-c3ccc(Cl)cc3)n2)n[nH]c1=S	0.2	0.9	8	81*
CCn1cc(S(=O)(=O)CC(=O)Nc2ccc3c(c2)OCCO3)c2ccccc21	0.6	0.3	70*	36
CCCn1nc(NC(=O)c2cccs2)c2cc3cc(OC)ccc3nc21	0.8	0.4	56*	18
Cc1cc(NC(=O)COn2nnc3ccc(Cl)cc32)no1	0.6	0.2	77*	36
CNS(=O)(=O)c1cccc(C(=O)OCC(=O)NCc2ccccc2)c1	0.9	2.4*	-136	13
COc1ccc(C)cc1NS(=O)(=O)c1ccc(NS(=O)(=O)c2ccc(NC(C)=O)cc2)cc1	0.4	0.3	66*	62*
